Results on 26 compounds are retold here after PubChem BioAssay (NCI).

Values joined by “and” are separate entries in the source; they are usually repeats but may differ in a detail not shown here. Identical values can stand only once. Compounds without any hit were thinned out: in the full panel of roughly 83,000, 20% have a hit.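 Results are percent growth after 48 hours of single-concentration exposure. 100 means growth as in untreated cells, lower positive values show inhibition; negative values down to -100 show cell death.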 Active and inactive are the calls of the source. How the source made its calls: active means growth percent below 10; inactive means the rest.

The test has as its system MDA-MB-468 breast. Nature of the test: NCI-60 one-dose screen, 48 h (100 = growth as untreated, 0 = no growth, -100 = all killed). To be noted: 10 µM unless noted.
For the compound `CCN(CC)CCNc1cc(-c2cccc(OC(F)(F)F)c2)nc2ccc(N3CCCC3)cc12`, the growth is 28.6% (inactive) and -38.3% (active) and 0.911% (active).

Turning to `COc1ccc(-c2cn[nH]c2-c2cc(OC)c3c(c2)OCO3)cc1`, the growth was 36.1% (inactive).

With `COc1cc(-c2ncn(/C=C\C(=O)OC(C)C)n2)cc(C(F)(F)F)c1`, the growth was -40.6% (active).

Regarding `NC1(C(=O)N[C@@H](CCO)c2ccc(Cl)cc2)CCN(c2ncnc3[nH]ccc23)CC1`, the growth was 4.8% (active).

For the compound `O=C(Nc1ccccc1S)c1ccccc1`, the growth is 115% (inactive).

As for `O=C(/C=C/c1cc2ccccc2[nH]c1=O)c1ccc(Cl)cc1`, the growth is 15.4% (inactive).

Take `c1cc2ccc3cc2cc1CNCCN1CCNCc2ccc4ccc(cc4c2)CNCCN(CCNC3)CCNCc2ccc3ccc(cc3c2)CNCC1`: the growth was -45.2% (active).

With `CCOC(=O)c1n[nH]n2c1nc(=O)c1cnn(C)c12`, the growth is 113% (inactive).

Consider `N=C(N)N=Nc1ccc(NN=C(N)N)c2ccccc12`, for which the growth was -27.2% (active).

Take `CC(CN=Cc1ccccc1O)N=Cc1ccccc1O` (stereo unspecified): the growth is 115% (inactive) and 98% (inactive).

With `O=C1c2ccccc2-c2nnc(-c3ccc(Br)cc3)cc21`, the growth is 20.3% (inactive).

Consider `O=C(C(=O)N1CCCC1)c1cn(CCCn2cc(C(=O)C(=O)N3CCCC3)c3cc(Br)ccc32)c2ccc(Br)cc12`, for which the growth is 70.4% (inactive).

Regarding `O=C(Nc1cccc(-n2cc(-c3ccncc3)c(-c3cc(O)cc(Cl)c3)n2)c1)c1cc(C(F)(F)F)cc(C(F)(F)F)c1`, the growth was 31.2% (inactive).

For `N#Cc1c(N)nc2c(nnn2-c2cccc(Br)c2)c1N`, the growth was 92.9% (inactive).

Consider `COc1ccc(-c2cc(/C=C3\C(=O)Nc4ccc(Cl)cc43)[nH]n2)cc1OC`, for which the growth was 108% (inactive).

As to `O=c1ccc(N=Nc2ccccc2)ccc1Cl`, the growth is -51.2% (active).

With `Cc1c2cnccc2c(C)c2c1c1cc(C(=O)O)ccc1n2C`, the growth is -7.86% (active).

`COc1cc(/C=C\c2cc(/C=C\c3ccc(O)c(OC)c3)n(C(=O)CNc3ccccc3OC)n2)ccc1O`: the growth is 95.8% (inactive).

Regarding `CC1(C)CC[C@]2(C(=O)O)CC[C@]3(C)C(=CC[C@@H]4[C@@]5(C)C/C(=C/c6ccco6)C(=O)C(C)(C)[C@@H]5CC[C@]43C)[C@@H]2C1`, the growth is -3.74% [100 µM] (active).

As for `COCC(=O)NC/C=C/c1ccc2ncnc(Nc3ccc(Oc4ccc(C)nc4)c(C)c3)c2c1`, the growth was 28.4% (inactive).

For `CC(C)(Sc1cc(C(C)(C)C)c(OC(=O)CCCC(=O)O)c(C(C)(C)C)c1)Sc1cc(C(C)(C)C)c(OC(=O)CCCC(=O)O)c(C(C)(C)C)c1`, the growth is 54.1% (inactive).

For `Cc1ccc(-c2nc(C#N)c(S(=O)(=O)N(C)CCO)o2)cc1`, the growth was 46.1% (inactive).

As to `NCCCN`, the growth is 107% (inactive).

Turning to `O=c1c2ccccc2oc2ccc(OCCCCCN3CCCCCC3)cc12`, the growth was 49.8% (inactive).

Turning to `CC(=O)Cc1ccc(-c2ccccc2)cc1`, the growth was 93.7% (inactive).

As to `Cc1ccc(-n2c(=S)[nH]c3sc4c(c3c2=O)CCC(=O)C4)cc1`, the growth was 51.1% (inactive).
